Data: PubChem BioAssay AID1672 (Johns Hopkins Ion Channel Center, 2009)
The whole screen tested about 310,000 compounds, of which about 2,600 (0.84%) were called active. This excerpt belongs to a sample that is enriched for actives. Unmarked numbers belong to inactive results.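 How the source made its calls: active means fluorescence ratio B-score at or below minus 3 SD of library scores, with starting-brightness B-score within 2 SD (cut at about -4.2 in these data); inactive means the rest.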

target: Inward rectifier potassium channel 2 (Mus musculus) (UniProt P35561); experiment: inhibitors of mouse Kir2.1 inward-rectifier potassium channel (AID 1672); conditions: HEK293-Kir2.1, FluxOR thallium flux fluorescence; at 10 µM; active compounds read low;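 further: channel flux triggered by added potassium and thallium sulfate stimulus; B-score of peak minus minimum fluorescence over baseline after thallium stimulus; more negative B-score means stronger Kir2.1 block with less thallium influx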
Sequence (P35561 whole entry, looked up): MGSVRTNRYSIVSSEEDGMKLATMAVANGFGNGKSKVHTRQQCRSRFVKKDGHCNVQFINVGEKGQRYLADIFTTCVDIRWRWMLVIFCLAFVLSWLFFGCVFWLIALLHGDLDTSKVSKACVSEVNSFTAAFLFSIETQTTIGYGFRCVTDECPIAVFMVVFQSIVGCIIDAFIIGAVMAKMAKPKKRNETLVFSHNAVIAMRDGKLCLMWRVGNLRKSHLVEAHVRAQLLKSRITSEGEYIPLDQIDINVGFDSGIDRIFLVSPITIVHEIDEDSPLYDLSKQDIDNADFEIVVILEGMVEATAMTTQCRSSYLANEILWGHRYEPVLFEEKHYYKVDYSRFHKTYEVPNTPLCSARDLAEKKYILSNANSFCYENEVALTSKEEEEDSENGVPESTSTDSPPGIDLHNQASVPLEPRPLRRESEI

Compound	B-score
O=C(Cc1ccccc1[N+](=O)[O-])N1CCN(Cc2ccc3c(c2)OCO3)CC1	0.65
CC[C@H]1CC2CN3CCc4c([nH]c5ccccc45)C(C(=O)OC)(C2)C13 (stereo not given in full)	-2.28
CCCCCCCCCCCCn1ccc(=N)cc1	-13 (active)
COC(=O)C1=C(c2cc3ccccc3o2)C[C@@H]2CC[C@H]1N2C(=O)NC1CCCCC1	-0.65
Oc1cc2c(cc1CN1CCN(c3ccccc3)CC1)OCO2	-0.91
c1ccc(C2NCc3ccccc3-n3cccc32)cc1 (stereo not given)	-6.08 (active)
COc1ccc(CNCCc2ccc3c(c2)OCO3)c(OC)c1OC	0.87
O=C(Cc1ccccc1)N1CCN(C2CCCCCC2)CC1	-1.16
COC(=O)N(c1ccc(OC)cc1)P1(=S)OCCC(C)O1 (stereo not given)	-0.02
Cc1nn(-c2ccccc2)c(C)c1NC(=O)COC(=O)Cc1ccccc1	-0.02
O=c1c2ccccc2nc(/C=C/c2ccco2)n1-c1ccccc1O	-0.02
COc1ccccc1C1=NCc2nnc(CSC)n2-c2ccc(Cl)cc21	0.29
CCN1CCN(c2nc3c(c(=O)[nH]2)CCC3)CC1	1.68
COc1ccc(C(=O)CC2C(=O)N(C)C(=O)N(C)C2=O)cc1	0.17
Cc1ccc(S(=O)(=O)N(C)c2ccc(C(=O)NCC3(N(C)C)CCCCC3)cc2)cc1	0.21
COc1ccc(N2C(=O)/C(=C/c3ccco3)C(=O)NC2=S)cc1	-1
Clc1ccc2nc3c(c(-c4ccccc4)c2c1)CNCC3	-7.18 (active)
Fc1ccc(N2CCN(Cc3ccc4c(c3)OCO4)CC2)cc1	-6.26 (active)
COc1ccc(C2NCc3ccc4c(c3-n3cccc32)OCO4)cc1OC (stereo not given)	-0.31
COC(=O)C1=C(c2cc3ccccc3s2)C[C@@H]2CC[C@H]1N2C(=O)NC(C)C	-1.96
COc1ccc2c(c1)[C@]13CCCCC1C(C2)N(C)CC3 (stereo not given in full)	-0.18
CCCCCn1c(=O)c(C(=O)NCc2ccccc2)c(O)c2ccccc21	1.46
CCC(C)n1c(O)c(/C=N/Nc2nc3c(c(=O)n(C)c(=O)n3C)n2C)c(=O)[nH]c1=S (stereo not given)	1.97
COC(=O)C1=C(c2ccccc2)C[C@@H]2CC[C@H]1N2C(=O)N1CCCCC1	-0.79
c1ccc(CCN2CCC3(CC2)OCCO3)cc1	1.88

Compound	B-score
CN(c1ccccc1)c1ccc([N+](=O)[O-])c2nonc12	-1.89
Cc1nc2ccccn2c1P(=S)(N1CCCCC1)N1CCCCC1	-5.35 (active)
O=C(C1CC(=O)N(C2CCCC2)C1)N1CCC2(CC1)OCCO2 (stereo not given)	0.05
NCCc1c[nH]c2ccc(O)cc12	-0.71
CN(C)CCN(CC1CCCN(Cc2ccccc2F)C1)C(=O)Cc1ccc(F)c(F)c1 (stereo not given)	-0.57
CC(c1ccccc1)(c1ccccc1)c1ccncc1	-4.28 (active)
C=CC12CN(C)[C@@H]3C4CO[C@H](C[C@H]41)[C@]1(C(=O)Nc4ccccc41)[C@@H]32 (stereo not given in full)	-0.31
COc1cccc(N2C(=O)NC(=O)/C(=C\c3cn(C)c4ccccc34)C2=O)c1	0.09
Cc1cc2ccccn2c1C(C[N+](=O)[O-])c1c(F)cccc1Cl (stereo not given)	-0.86
CCOc1ccc(-c2cc(C)[n+](CCN(CC)CC)c(-c3ccc(OCC)cc3)c2)cc1	-4.58 (active)
Cc1ccc(C2CN(C)CC2C(=O)c2ccc(F)cc2)cc1 (stereo not given)	-2.69
CCN1C(=O)C(=Cc2c(C)n(CC(=O)NCC3CCCO3)c3ccccc23)C(=O)N(CC)C1=S (stereo not given)	1.19
CCOC(=O)C1(CCc2ccccc2)CCN(Cc2ccco2)CC1	-2.11
CCOc1cccc(=NC2CCCCC2)c2c(C)[nH]c(C)c12	-6.51 (active)
COC(=O)C1=C(c2cc3ccccc3s2)C[C@@H]2CC[C@H]1N2C(=O)NCc1cccc2ccccc12	2.94
COc1ccc(Br)cc1CNCCc1cccc(Cl)c1	-10.4 (active)
O=C1N=c2ccccc2=C/C1=C\c1c(O)[nH]c(=S)[nH]c1=O	0.39
C/C(=N/O)c1ccc2ccc3ccccc3c2c1	-0.33
CCCCn1c(=O)c(C(=O)Nc2ccccc2Cl)c(O)c2ccccc21	-1.32
COC(=O)C1=C(c2cc3ccccc3s2)C[C@@H]2CC[C@H]1N2C(=O)NCCO	-0.7
COc1ccc2c(c1O)-c1cccc3c1[C@@H](C2)N(C)CC3	-0.89
CNCC(O)c1cc(F)c(OCc2ccccc2)c(OCc2ccccc2)c1F (stereo not given)	-10.4 (active)
COc1ccc(CNCCc2c[nH]c3ccccc23)cc1OC	0.17
COC(=O)C1=C(c2ccccc2)C[C@@H]2CC[C@H]1N2C(=O)NCc1ccco1	-0.88
CCN(CC)C(=O)c1ccc(NC(=O)c2sccc2-c2ccccc2)cc1	0.02
